# Assay outcomes deposited in PubChem BioAssay by The Scripps Research Institute Molecular Screening Center.
# CHRM1 PAM = potentiates human M1 receptor response to acetylcholine | AID 588819 | 360,000 compounds, 0.088% hits | P11229 | CHO-K1 hM1, Fluo-8 calcium fluorescence, ACh EC20; 0% = ACh EC20, 100% = maximal ACh | activation, % at 3 µM; in the data active = activation above about 19%, passing the limit was not always enough
# Target sequence (P11229 whole entry, looked up): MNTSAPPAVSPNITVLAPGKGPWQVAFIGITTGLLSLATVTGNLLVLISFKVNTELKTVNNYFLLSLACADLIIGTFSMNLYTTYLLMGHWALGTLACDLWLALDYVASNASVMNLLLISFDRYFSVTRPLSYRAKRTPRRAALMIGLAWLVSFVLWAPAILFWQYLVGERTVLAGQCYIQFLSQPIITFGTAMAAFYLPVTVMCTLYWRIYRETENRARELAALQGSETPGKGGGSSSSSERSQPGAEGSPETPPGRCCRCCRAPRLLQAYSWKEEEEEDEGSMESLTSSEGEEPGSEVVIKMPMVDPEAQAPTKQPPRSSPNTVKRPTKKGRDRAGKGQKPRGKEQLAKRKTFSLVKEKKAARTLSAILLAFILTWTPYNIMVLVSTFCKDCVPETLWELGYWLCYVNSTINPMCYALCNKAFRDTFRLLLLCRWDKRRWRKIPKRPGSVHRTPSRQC
# M1 ag = activates human CHRM1 receptor | AID 588814 | CHO-K1 hM1, Fluo-8 calcium fluorescence, agonist mode; 0% DMSO, 100% acetylcholine EC100 | P11229 | 360,000 compounds, 0.33% hits | activation, % at 3 µM;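 active = activation above the run's mean compound activation plus 3 SD, cut at about 16% in these data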;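 note: peak over basal fluorescence ratio within a 140 s kinetic read after compound addition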
# CHO-K1 Ca ag = counter-screen for M1 agonists: effect in parental CHO-K1 cells. 360,000 compounds, 0.48% hits. AID 602248. Fluo-8 calcium fluorescence; scaled to maximal ATP response, vehicle zero. activation, % at 3 µM; in the data active = activation above about 15%;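 note: untransfected CHO-K1 host cells lacking M1 receptor as counterscreen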
# CHRM1 antagonist = blocks human M1 muscarinic receptor; P11229; CHO-K1 hM1, Fluo-8 calcium fluorescence, ACh EC80 antagonist; inhibition, % at 3 µM; 360,000 compounds, 1.3% hits;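 active = percent inhibition above its own plate's cutoff, namely the mean of that plate's compound wells plus 3 SD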;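 note: peak over basal fluorescence ratio during 140 s after agonist addition; 0% = ACh EC80 plus DMSO and 100% = DMSO alone without agonist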
# CHO-K1 Ca PAM = counter-screen for M1 PAMs: effect in parental CHO-K1 cells | ATP EC20, Fluo-8 calcium fluorescence; 0% at ATP EC20, 100% at ATP max | activation, % at 3 µM | 360,000 compounds, 0.02% hits | AID 602247;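 active = activation above the run cutoff, the mean activation of all test compounds plus 3 SD, cut at about 40% in these data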;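 note: peak over basal fluorescence ratio in a 140 s read after ATP addition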
# CHO-K1 Ca antag = counter-screen for M1 antagonists: effect in parental CHO-K1 cells; inhibition, % at 3 µM; AID 602250; ATP-induced calcium, Fluo-8 fluorescence; 360,000 compounds, 0.6% hits;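 active = inhibition above a per-plate cutoff, the plate's mean sample inhibition plus 3 SD, cut at about 24% in these data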;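 note: 0% = DMSO plus EC80 ATP and 100% = DMSO alone without ATP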
# Starred values were filed as active, the others as inactive. Compounds with a hit are over-represented: about 2.3% of the library has one in this group of screens.
SMILES,CHRM1 PAM,M1 ag,CHO-K1 Ca ag,CHRM1 antagonist,CHO-K1 Ca PAM,CHO-K1 Ca antag
COc1ccc(CNc2cccc3[nH]c(C(F)(F)F)nc23)cc1,6,-3,0,-9,14,-10
Cc1cc(C)c(S(=O)(=O)N2CCN(c3ccccn3)CC2)c(C)c1,-6,-5,2,5,3,-7
Cc1cccc(N(CC(=O)N2CCN(C)CC2)S(=O)(=O)c2ccccc2)c1,-4,-14,0,7,10,1
CCN1CCN(C(=O)CCCn2c(C)c3cnn(-c4ccccc4)c(=O)c3c2C)CC1,25*,-6,0,-20,10,6
CCN(CC)C1CCN(C(=O)c2ccc(OC3CCN(CCc4ccccc4)CC3)cc2)C1 (stereo not given),-22,-6,1,62*,8,-17
Cc1c(N=c2scc(-c3ccccc3)n2C)c(=O)n(-c2ccccc2)n1C,-24,-6,2,98*,14,-12
CCOC(=O)C1CCN(C(=O)c2cccc(C(=O)N3CCC(C(=O)OCC)CC3)c2)CC1,-1,4,1,1,14,-19
O=C(NCCN1CCOCC1)C1CCC(=O)N1Cc1ccccc1Cl (stereo not given),7,-5,0,-13,19,-7
C=CCNC(=O)COC(=O)c1c2c(nc3ccccc13)CCC2,4,-5,-1,-2,2,4
C[C@@H]1Cn2cnc(C(=O)N[C@@H](Cc3c[nH]c4ccccc34)C(=O)OC(C)(C)C)c2C(=O)N1,-3,2,2,6,-8,5
Cc1cccnc1C(NC(=O)C1CCN(Cc2ccccc2)CC1)c1ccc(F)cc1 (stereo not given),0,-3,0,-7,21,-12
CC1(C)CC(NC(=O)N2c3ccccc3Sc3ccccc32)CC(C)(C)N1,-24,-8,1,50*,10,-8
CCOc1cccc(NC(=O)C(Cc2cccs2)c2nn[nH]n2)c1 (stereo not given),-7,-4,0,12,-9,27*
CC(=O)c1ccc(N2CCN(C(=O)/C=C/c3ccc(S(=O)(=O)NCc4ccco4)cc3)CC2)cc1,-16,-3,10,39*,-3,5
CCN(CC)CCNC(=O)c1ccc2c(c1)NC(=O)c1ccccc1S2,4,-12,0,3,11,5
C/C(=N\NC(=O)c1cc2ccccc2cc1O)c1ccccn1,29*,2,0,-22,-2,-15
FC(F)(F)c1nc2nc(Cl)c(Cl)nc2[nH]1,4,0,-1,-15,7,-6
CCCCn1c(N)c(N(CCOC)C(=O)COC(=O)CNC(=O)c2ccc(Cl)c(Cl)c2)c(=O)[nH]c1=O,11,-5,1,-19,7,-21
C[C@H]1CCC2[C@](C)(CO)[C@@H](O)CC[C@]2(C)[C@@]12CCC(CO)(CCO)O2 (stereo not given in full),-6,-1,1,9,4,-2
OCCNCc1cc(Br)ccc1OCc1ccc(Cl)cc1,-5,23*,7,4,1,-29
O=C(NCC(=O)N1CCN(Cc2ccccc2)CC1)c1cc(Cl)cc([N+](=O)[O-])c1,-6,-4,1,13,10,-14
COCCN(Cc1ccccc1)C(=O)Cc1ccc(OC)c(S(=O)(=O)N2CCOCC2)c1,4,-1,2,-10,12,-7
Cc1ccc(/C=N/NC(=O)c2ccccc2OCc2ccc(F)cc2)o1,17,-3,6,-15,43*,-19
CC(Oc1ccc2c3c(c(=O)oc2c1)CCC3)C(=O)NCC1CCC(C(=O)O)CC1 (stereo not given),5,-3,0,-7,5,0
COc1cccc(S(=O)(=O)Nc2cccc(C(=O)N3CCCC3)c2)c1,5,-2,2,5,-9,6
SMILES,CHRM1 PAM,M1 ag,CHO-K1 Ca ag,CHRM1 antagonist,CHO-K1 Ca PAM,CHO-K1 Ca antag
COc1ccc2[nH]cc(CCNS(=O)(=O)c3ccc(C)cc3)c2c1,5,14,26*,-6,14,2
Cc1csc(N/N=C\c2cccnc2)n1,7,-6,17*,-5,14,8
O=C1C[C@@H](c2ccc(O)cc2)Oc2cc(O)cc(O)c21,5,3,2,-10,3,-18
CCOc1ccc(CN(C)CC(=O)Nc2cccc(S(=O)(=O)N(C)c3ccccc3)c2)cc1,-4,-6,18*,9,7,0
Clc1ccc(C2=CSC3=NCCN23)cc1Cl,-21,-6,1,17*,7,-8
CC(=O)Nc1ccc(Br)c2ccccc12,2,-4,0,2,10,-2
O=C(Nc1ccc(N2CCOCC2)cc1)Nc1ccc(Cl)c(Cl)c1,-33,4,13,55*,-16,33*
CCOC(=O)c1cnc(-n2nc(C)cc2C)nc1N1CC(C)OC(C)C1 (stereo not given),-5,-4,0,10,-6,24*
O=C(c1ccc(OC2CCN(CCc3ccccc3)CC2)cc1)N1CCC(CO)CC1,-10,-5,3,12,6,-14
CCCN(CCC)CCCNC(=O)c1ccc2c(c1)N(CC)C(=O)c1ccccc1S2=O (stereo not given),-16,-6,0,44*,12,6
Cc1ccc2c(c1)C(=O)C(=O)N2Cc1ccc(Cl)cc1,10,17*,4,-6,14,-9
O=C(NCC(c1ccco1)N1CCCCC1)c1ccc(NS(=O)(=O)c2ccc(F)cc2)cc1 (stereo not given),-15,-6,0,14,-7,1
O=C(NCCCN1CCOCC1)C(=O)N/N=C/c1cccc2ccccc12,14,-4,3,-18,14,0
CN(Cc1ccc(C(C)(C)C)cc1)C(=O)C1CSC2(C)CCC(=O)N12 (stereo not given),-2,1,3,1,-8,-7
COc1ccccc1OCC(=O)Nc1ncc(C)s1,0,-3,0,0,-14,-4
O=[N+]([O-])c1ccc(CN2CCC(Cc3ccccc3)CC2)cc1,-26,-10,0,39*,7,-4
COc1cccc(-c2nc(CS(=O)CC(=O)NC3CCCCC3)c(C)o2)c1 (stereo not given),21,3,1,-12,-3,0
